Assay results reported in PubChem BioAssay AID1159580 (chemical genetic matrix, 2015).
Out of some 5,500 compounds screened, about 2,000 (36%) were called active. Inconclusive results (about 18%) are left out. Cut-off read from the data, not from the text of the source: active = normalized growth mostly below about 0.91 (no sharp cut-off); inconclusive = no clear call, values can overlap the other calls; inactive = mostly above about 0.92. The list shows a part of the results.

Assay: chemical genetic growth profiling, strain panel (AID 1159580);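 note: tested at 20 µM; growth read once vehicle control cultures reached saturation at 30 °C; 1 = growth at the plate median or of vehicle wells; lower values mean less growth of the strain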
Conditions: S. cerevisiae deletion strains, growth OD

Measured: normalized growth

Cc1ccc(/C=C2\CCc3ccccc3C2=O)o1
active: locus YAL013W, strain DEP1, active compounds read low 0.451 | locus YBR229C, strain ROT2, active compounds read low 0.43 | locus YDL101C, strain DUN1, active compounds read low 0.472 | locus YDL134C, strain PPH21, active compounds read low 0.381 | locus YDR150W, strain NUM1, active compounds read low 0.563 | locus YEL061C, strain CIN8, active compounds read low 0.531 | locus YGR078C, strain PAC10, active compounds read low 0.794 | locus YHR030C, strain SLT2, active compounds read low 0.126 | locus YHR087W, strain rtc3, active compounds read low 0.528 | locus YJR043C, strain POL32, active compounds read low 0.421 | locus YJR075W, strain HOC1, active compounds read low 0.676 | locus YLR039C, strain RIC1, active compounds read low 0.275 | locus YLR058C, strain SHM2 (second series), active compounds read low 0.934 | locus YLR085C, strain ARP6, active compounds read low 0.208 | locus YLR262C, strain YPT6, active compounds read low 0.354 | locus YML094W, strain GIM5, active compounds read low 0.347 | locus YMR219W, strain ESC1, active compounds read low 0.765 | locus YMR263W, strain SAP30, active compounds read low 0.464 | locus YNL153C, strain GIM3, active compounds read low 0.459 | locus YNL298W, strain CLA4 (second series), active compounds read low 0.315 | locus YNL322C, strain KRE1, active compounds read low 0.755 | locus YNR030W, strain Alg12, active compounds read low 0.205 | locus YPL055C, strain LGE1, active compounds read low 0.263 | locus YPL241C, strain CIN2, active compounds read low 0.224 | locus YPR135W, strain CTF4, active compounds read low 0.264
